# Inconclusive results are not listed. Entries that show only a call come without a potency. The source made the active and inactive calls. The call rests on the fitted dose curve; in most records, active means well fitted activation curve with a large enough effect; inconclusive means small, poorly fitted or top-dose-only effect; inactive means flat fitted curve, though single readings scatter.
# Experiment: qHTS for Inhibitors of Cell Surface uPA Generation: Confirmatory Assay for Cherry-picked Compounds
# Details: cell surface uPA activity generation, qHTS confirmation; series mostly up to 115 µM
# Method in brief: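 RAW 264.7 cells at 4000/well, incubated overnight, then treated with compounds. After 24 h at 37 C, viability was read by ATPlite luminescence. An increase in signal indicates blocked uPA-dependent LF entry.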
# Potency means the concentration at half of the fitted maximal effect.
row,SMILES,Potency
1,Cc1ccc(S(=O)(=O)NCC(=O)N/N=C/c2ccc(Cl)cc2)cc1,inactive
2,Cc1ccc2nc(Nc3ccc(Cl)cc3)c3nncn3c2c1,inactive
3,O=C(O)c1ccc(-c2ccc(/C=C3\NC(=O)N(Cc4ccc(Cl)cc4)C3=O)o2)cc1,inactive
4,COc1cc(N/C(N)=N/c2nc(C)cc(C)n2)cc(OC)c1,inactive
5,CCS(=O)c1scc(-c2ccc(Cl)cc2)c1C#N (stereo not drawn),inactive
6,Cc1ccc(C(O)(COC(=O)C(C)C)COC(=O)C(C)C)c(O)c1,inactive
7,Cc1nc([N+](=O)[O-])cn1CCCCN1C(=O)c2ccccc2C1=O,inactive
8,COc1ccc(CCNC(=O)Cn2cccc2C(=O)c2ccccc2)c(OC)c1,inactive
9,Cc1c(NC(=S)Nc2ccc(Cl)cc2)c(=O)n(-c2ccccc2)n1C,inactive
10,COCCOc1ccc(C(F)(F)F)cc1NC(=O)COC(=O)Cc1c[nH]c2ccccc12,inactive
11,COc1ncnc(NS(=O)(=O)c2ccc(N)cc2)c1OC,inactive
12,COc1cccc2c1Oc1ncccc1N(C(=O)CCC(=O)NCc1ccc(C)cc1)C2,inactive
13,CC(=O)c1ccc(NC(=O)CN2CCN(c3ccccc3)CC2)cc1,inactive
14,COc1ccc(-c2cc3nc(C)cc(-c4ccc(OC)cc4)n3n2)cc1,inactive
15,COc1ccc(OC)c(S(=O)(=O)N2CCC(NC(=O)c3ccccc3)CC2)c1,inactive
16,COc1ccc(C[C@@H]2OC3(C=CC(=O)C=C3)O[C@H]2Cc2ccc(OC)cc2)cc1,inactive
17,O=C(c1cccc(F)c1)N1CCN(Cc2cccc(Br)c2)CC1,inactive
18,CN(/N=C/c1cc(Cl)cc(Cl)c1O)C(=S)NC(C)(C)C,inactive
19,Cc1cc(N)n(Cc2ccc(Cl)cc2)n1,inactive

row,SMILES,Potency
1,COc1cc(C(=O)Nc2nnc(C)s2)cc(OC)c1OC,inactive
2,CC(C)N1CCc2c(sc(NC(=O)CCc3ccccc3)c2C(N)=O)C1,inactive
3,COc1ccc(C(=O)NCC(=O)N/N=C/c2c(C)[nH]c3ccccc23)cc1,inactive
4,Cc1ccc(S(=O)(=O)N2CCC(C)CC2)cc1,inactive
5,O=C(NCCCn1ccnc1)C(=O)NCC(c1cccnc1)N1CCN(c2ccc(F)cc2)CC1 (stereo not drawn),inactive
6,O=S(=O)(c1ccc2nc(N3CCN(c4ccccc4)CC3)ccc2c1)N1CCCCC1,inactive
7,CC(=O)c1ccc(N2CCN(C(=S)NCc3ccco3)CC2)cc1,inactive
8,CCc1ccc(NC(=O)Cn2cnc([N+](=O)[O-])c2)cc1,inactive
9,Cc1ccc2oc(=O)c3cnn(CC(=O)Nc4ccccc4N4CCN(C)CC4)c3c2c1,9.27 µM (active)
10,Cc1ccc2cccc(OCCCOc3ccccc3CO)c2n1,inactive
11,COc1cc(/C=N/NC(=O)c2cc(-c3ccco3)nc3ccccc23)cc(OC)c1O,inactive
12,O=C1C[C@@H]2CCN3C(=O)CCC[C@@H]([C@H]23)[C@H]1Cc1ccccc1,inactive
13,O=C(Cc1n[nH]c(=O)c2ccccc12)Nc1cccc(S(=O)(=O)N2CCCCCC2)c1,inactive
14,O=C(O)CSc1nnc(COc2ccccc2)n1-c1ccccc1,inactive
15,COc1cccc(C(=O)NCc2ccc3[nH]c(C)cc3c2)c1,inactive
16,CC1(NC(=O)CSc2nnc(-c3c[nH]c4ccccc34)n2C2CC2)CCS(=O)(=O)C1 (stereo not drawn),inactive
17,COc1ccc(OC)c(S(=O)(=O)N2CCN(Cc3ccccc3)CC2)c1,inactive
18,CC(C)c1ccc(NC(=O)COc2ccc(S(=O)(=O)N3CCOCC3)cc2)cc1,inactive
19,Cc1nc(NC2CCCCC2)c2nnn(Cc3ccccc3Cl)c2n1,inactive
